This is part of a sample that, as a whole, favours compounds with a hit. Of some 79,000 tested, about 15% had one in any assay. Rule as the data show it: active = growth inhibition above about 70%; inactive = the rest.
Key:
[1] = NCI Yeast Anticancer Drug Screen. Data for the rad50 strain (AID 155);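 also: 0% = growth of vehicle-only cultures of the same strain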; settings: S. cerevisiae rad50 strain growth inhibition; at 50.0 µM; hits give high values
In short: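 Cells are treated with compound, grown, and their growth is then scored against vehicle-only cultures of the same repair-deficient yeast strain.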

[2] = NCI Yeast Anticancer Drug Screen. Data for the mec2-1 strain (AID 157); settings: S. cerevisiae mec2-1 strain, at 50.0 µM, hits give high values
In short: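 Compounds were applied to mec2-1 yeast cells. Their growth was then compared with that of vehicle-treated cultures to give growth inhibition.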

[3] = NCI Yeast Anticancer Drug Screen. Data for the sgs1 mgt1 strain (AID 161);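 also: 0% = growth of cultures given vehicle only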; settings: S. cerevisiae sgs1 mgt1 strain, at 50.0 µM, hits give high values
In short: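 Yeast cells carrying a defined DNA-repair defect were exposed to test compounds. Growth inhibition was measured relative to vehicle-treated controls.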

[4] = NCI Yeast Anticancer Drug Screen. Data for the cln2 rad14 strain (AID 165);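 also: 0% = growth equal to vehicle treated cultures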; settings: S. cerevisiae cln2 rad14 strain, at 50.0 µM, hits give high values
In short: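 Strain: cln2 rad14 yeast, altered in cell cycle control and DNA damage repair. Read-out: growth inhibition vs vehicle.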

[5] = NCI Yeast Anticancer Drug Screen. Data for the bub3 strain (AID 167); settings: S. cerevisiae bub3 mutant strain, at 50.0 µM, hits give high values
In short: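 Part of a panel of yeast mutants defective in DNA damage repair or cell cycle regulation. Each strain is grown with compound, and inhibition is calculated relative to solvent-treated cultures.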

[6] = NCI Yeast Anticancer Drug Screen. Data for the mlh1 rad18 strain (AID 175); settings: S. cerevisiae mlh1 rad18 strain growth inhibition; at 50.0 µM; hits give high values
In short: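 A repair-deficient yeast strain is exposed to test compound, and growth is scored relative to vehicle-treated controls.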

Measured: growth inhibition

CC(C)(CCC(=O)O)CCC(=O)O
inactive: [1] 16.3% | [2] 17.6% | [3] 15.8% | [4] -6.05% | [5] -4% | [6] 36%

O=C1CN(C=C(C(=O)c2ccccc2)C(=O)c2ccccc2)C(=S)N1
inactive: [1] -61.5% | [2] -31.7% | [3] -19.2% | [4] -39% | [5] -8.2% | [6] -30.4%

CCOC(=O)c1cnc(-n2[nH]c(C)c(CCO)c2=O)[nH]c1=O
inactive: [1] -11.2% | [2] -46.9% | [3] -33.1% | [4] -6.15% | [5] -8.9% | [6] -37%

NC(=O)COc1ncc(Cl)cc1Cl
inactive: [1] 4.05% | [2] -6.45% | [3] 3.15% | [4] -19.4% | [5] 4.4% | [6] 3.35%

Cc1ccc(NC(=O)C2C(=O)N(c3ccc(C)c(C)c3)C(=O)C2N=N)cc1C (configuration not stated)
inactive: [1] 7.9% | [2] 34.8% | [3] 26.6% | [4] -41.8% | [5] 0.35% | [6] 44.9%

Cc1cn(C2CC(O)C(COC(N)=O)O2)c(=O)[nH]c1=O (configuration not stated)
inactive: [1] -38.2% | [2] -20.9% | [3] -11.6% | [4] -5.3% | [5] -44.3% | [6] 2.35%

COC(=O)CCN1CCN(CCO)CC1C (configuration not stated)
inactive: [1] -36.9% | [2] -39.8% | [3] -26.6% | [4] -9.75% | [5] -2% | [6] -32.5%

Cn1ccnc1Sc1ccccn1
inactive: [1] -8.7% | [2] 30.1% | [3] 1.7% | [4] 21.9% | [5] 7.3% | [6] 6.15%

COc1cc(-c2ccc(N=C=O)c(OC)c2)ccc1N=C=O
inactive: [1] -4% | [2] -27.4% | [3] 9.8% | [4] -5.7% | [5] 29.9% | [6] -8.15%

CCOC(=O)CCC1CCCCC1
inactive: [1] -1.1% | [2] -8.15% | [3] -19.4% | [4] 0.65% | [5] -3.2% | [6] 8.15%

CCN(CC)CCC(=O)O
inactive: [1] -13.4% | [2] -19.4% | [3] -7% | [4] 5.95% | [5] -10.7% | [6] -5.2%

CC1(C)C2CCC(I)(C2)C1I (configuration not stated)
inactive: [1] 10.9% | [2] 0.45% | [3] -17.3% | [4] -15.8% | [5] 1.55% | [6] 10.3%

CC1CCC/C1=C(/I)C(=O)c1ccccc1 (configuration not stated)
inactive: [1] 2.25% | [2] -6.75% | [3] 24.6% | [4] 7.85% | [5] -2.15% | [6] -59.6%

CC(C)(C)C1COC(c2ccccc2)(c2ccccc2)C1 (configuration not stated)
inactive: [1] -24.6% | [2] -1.55% | [3] 8.7% | [4] -26.5% | [5] -2.4% | [6] -15.3%

Br/C=C/c1ccccc1
inactive: [1] 23.6% | [2] 11.3% | [3] 0.6% | [4] -14.7% | [5] 5.85% | [6] 46.1%

CC/C(=C\c1ccc(OC)cc1)c1ccc(OC)cc1
inactive: [1] -16.1% | [2] -31.1% | [3] 7.05% | [4] 4.75% | [5] 1.75% | [6] -5.05%

NC(=O)c1ccccc1C(N)=O
inactive: [1] 13.4% | [2] -10.6% | [3] 8.95% | [4] 30.7% | [5] -11.8% | [6] -31.9%

O=C1NC(=O)C(c2ccc(O)cc2)N1 (configuration not stated)
inactive: [1] -21.1% | [2] -14.8% | [3] -4.6% | [4] -30.9% | [5] 0.2% | [6] -10.2%

Nc1ncnc(N)c1NC(=O)CCCc1ccccc1
inactive: [1] 5.85% | [2] 18.6% | [3] -2.95% | [4] 1% | [5] 33.5% | [6] 15.9%

CC1=N[C@](C)(C2CC3C=CC2C3=O)COC1=O (some centres not stated)
inactive: [1] -15.5% | [2] -18.5% | [3] -27% | [4] -1.9% | [5] -11.6% | [6] -5.45%

OCC1C2C=CC1CC2 (configuration not stated)
inactive: [1] -1.4% | [2] -1.8% | [3] 15.2% | [4] -0.85% | [5] 11.7% | [6] -2.7%

CC(C)=CC1C(C(=O)Oc2c(Cl)c(Cl)c(Cl)c(Cl)c2Cl)C1(C)C (configuration not stated)
inactive: [1] 12.5% | [2] 6.5% | [3] 40.9% | [4] 12.2% | [5] -4.15% | [6] 31.2%

COc1ccc(/C=N/NC(=O)NCCCN(C)C)cc1
inactive: [1] 3.3% | [2] -29% | [3] -9.9% | [4] -5% | [5] -23.9% | [6] -7.65%

O=C1C(Cc2ccccc2)CCCC1Cc1ccccc1 (configuration not stated)
inactive: [1] -5.25% | [2] 17.3% | [3] -8.05% | [4] -21.5% | [5] -6.4% | [6] 3.35%

Cc1cc(C)c(C(=O)/C(O)=C/c2ccccc2)c(C)c1
inactive: [1] -13.7% | [2] -7.7% | [3] 1.2% | [4] 9.95% | [5] -45.5% | [6] -14.2%

CN(C)N=Nc1c(F)cc(F)c(F)c1F
inactive: [1] 4.75% | [2] 3.35% | [3] -9% | [4] -14.2% | [5] 7.3% | [6] -4.05%

C[n+]1cccc(C(=O)O)c1
inactive: [1] 5.25% | [2] 2.75% | [3] 8.65% | [4] -9.05% | [5] 17.8% | [6] 10.1%

CCC1(C)CCC(C)c2ccccc21 (configuration not stated)
inactive: [1] -1.75% | [2] -5.4% | [3] 3.45% | [4] 3.45% | [5] -0.8% | [6] 0.3%

Fc1ccc(F)c(C(Nc2nncs2)Nc2nncs2)c1
inactive: [1] 7.3% | [2] -8.75% | [3] 7.75% | [4] 2.4% | [5] 8.45% | [6] 7.85%

COC(=O)/C=C1\SC(OC)(N(C)c2ccccc2)N(C)C1=O (configuration not stated)
inactive: [1] -25.6% | [2] 9.6% | [3] 22.7% | [4] -10.4% | [5] -0.8% | [6] 19.1%

O=C1Nc2noc(=O)nc2NO1
inactive: [1] 13.1% | [2] 4.8% | [3] -0.35% | [4] -2.5% | [5] -22.4% | [6] -18.5%

CCOc1ccc(N2CCN(C(=O)Nc3ccccc3OC)CC2)cc1
inactive: [1] -4.1% | [2] -6.2% | [3] -1.8% | [4] -47.5% | [5] 21.1% | [6] -3.95%

Oc1ccc(C(c2ccc(O)cc2)c2ccc(O)cc2)cc1
inactive: [1] 2.1% | [2] 3.9% | [3] 29.9% | [4] 19.1% | [5] 22.1% | [6] -18.2%

CCOC(=O)C(=O)C1CC(c2ccccc2)=NNC1=O (configuration not stated)
inactive: [1] 23% | [2] 26.5% | [3] 12.9% | [4] 23.1% | [5] 31.1% | [6] 26.2%

CCCCCCCCCCCCCCCCn1cnc2c(=S)nc[nH]c21
inactive: [1] -22.1% | [2] -5.25% | [3] -19.1% | [4] -4.75% | [5] 0.5% | [6] -6.9%

Cn1ncc2[nH]c(=O)n(OS(=O)(=O)c3ccccc3)c(=O)c21
inactive: [1] 17.3% | [2] -16.9% | [3] -15.5% | [4] 4.3% | [5] 0.9% | [6] 5%

CCCCCCCCC(=O)N1CCOCC1
inactive: [1] 17.4% | [2] 7.15% | [3] 18.3% | [4] 16.4% | [5] -0.8% | [6] 8.8%

Reference: PubChem BioAssay (NCI)
